Several values for one entry are separate records, joined by “and”; a condition that tells them apart may be missing. Equal values may be shown once. Records with an inconclusive call do not appear. A call without a number means that no potency is given here. Activity calls are given as the source filed them. Unless noted, the call rests on the fitted dose curve; in most records, active means well fitted curve in the direction sought with a large enough effect in the repeat runs; inconclusive means weak or mixed curves; inactive means no such curve, though single readings can be large; an effect the other way counts as inactive or inconclusive.
What was measured:
[1] = qHTS RealTime-Glo MT Cell Viability Assay in HEK293 cells - 0 hour (AID 1224880); further: top concentration of the series differs between compounds; nearly all actives have a fitted effect of over 45% in size
How it was run: (§1)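 Luminescence, which tracks viable cell number through reduction of the prosubstrate to a NanoLuc substrate, was read over continuous 37 C culture. Cells (600/well) were premixed with reagent and rested 5 h before 23 nL of compound in DMSO was pinned.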

[2] = A CellTox Green Cytotoxicity Assay to monitor cytotoxicity in HEK293 cells - 32 hour (AID 1224881); further: nearly all actives have a fitted effect of over 40% in size; further: potency means the concentration at half of the fitted maximal effect
How it was run: (§2)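 Fluorescence from a DNA-binding dye excluded by viable cells was measured repeatedly in the same HEK293 wells (600 cells/well) during continuous compound exposure at 37 C. Each assay gives one read point: 0, 8, 16, 24, 32 or 40 h.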

[3] = A CellTox Green Cytotoxicity Assay to monitor cytotoxicity in HepG2 cells - 0 hour (AID 1224882); further: nearly all actives have a fitted effect of over 35% in size
How it was run: (§3)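 Real-time cytotoxicity: fluorescence of a cell-impermeant cyanine dye binding DNA of dead HepG2 cells, measured repeatedly (0–40 h) during compound exposure at 37 C. Cells seeded 600/well with reagent, dosed after 5 h.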

[4] = A CellTox Green Cytotoxicity Assay to monitor cytotoxicity in HepG2 cells - 32 hour (AID 1224883); further: nearly all actives have a fitted effect of over 50% in size; further: potency means the concentration at half of the fitted maximal effect
How it was run: as §3

[5] = A CellTox Green Cytotoxicity Assay to monitor cytotoxicity in HEK293 cells - 8 hour (AID 1224884); further: nearly all actives have a fitted effect of over 35% in size
How it was run: as §2

[6] = qHTS RealTime-Glo MT Cell Viability Assay in HepG2 cells - 16 hour (AID 1224885); further: nearly all actives have a fitted effect of over 50% in size
How it was run: (§4)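 Viability was tracked continuously by NanoLuc luminescence from prosubstrate reduced by living HepG2 cells, at successive time points over 40 h of compound exposure. Cells with reagent were preincubated 5 h at 37 °C before compound addition.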

[7] = qHTS RealTime-Glo MT Cell Viability Assay in HEK293 cells - 24 hour (AID 1224886); further: nearly all actives have a fitted effect of over 50% in size; further: potency means the concentration at half of the fitted maximal effect
How it was run: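 Viability tracked continuously by luminescence as live cells reduce a prosubstrate for NanoLuc; HEK293 cells preincubated 5 h, compound-treated at 37 C, and read at 0, 8, 16, 24, 32 and 40 h.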

[8] = A CellTox Green Cytotoxicity Assay to monitor cytotoxicity in HEK293 cells - 16 hour (AID 1224888); further: nearly all actives have a fitted effect of over 35% in size
How it was run: as §2

[9] = qHTS RealTime-Glo MT Cell Viability Assay in HepG2 cells - 0 hour (AID 1224889); further: nearly all actives have a fitted effect of over 50% in size
How it was run: as §4

[10] = A CellTox Green Cytotoxicity Assay to monitor cytotoxicity in HepG2 cells - 8 hour (AID 1224890); further: nearly all actives have a fitted effect of over 45% in size
How it was run: as §3

[11] = qHTS assay to identify small molecule antagonists of the estrogen receptor alpha (ER-alpha) signaling pathway using the BG1 cell line in the presence of 0.1 nM 17-beta-estradiol - cell viability counter screen (AID 1259241); further: nearly all actives have a fitted effect of over 40% in size; further: potency means the concentration at half of the fitted maximal effect
How it was run: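 CellTiter-Fluor read (30 min, 37C) on ER-alpha/ERE-luc VM7Luc4E2 cells; 22 hr compound treatment; agonist 0.1 nM E2 final; same-well multiplex.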

[12] = molecular target: Androgen receptor (Homo sapiens) (UniProt P10275); experiment: qHTS assay to identify small molecule antagonists of the androgen receptor (AR) signaling pathway using the MDA cell line in the presence of 0.5 nM R1881 (AID 1259243)
Chain of Androgen receptor (Homo sapiens) (P10275 whole entry, looked up): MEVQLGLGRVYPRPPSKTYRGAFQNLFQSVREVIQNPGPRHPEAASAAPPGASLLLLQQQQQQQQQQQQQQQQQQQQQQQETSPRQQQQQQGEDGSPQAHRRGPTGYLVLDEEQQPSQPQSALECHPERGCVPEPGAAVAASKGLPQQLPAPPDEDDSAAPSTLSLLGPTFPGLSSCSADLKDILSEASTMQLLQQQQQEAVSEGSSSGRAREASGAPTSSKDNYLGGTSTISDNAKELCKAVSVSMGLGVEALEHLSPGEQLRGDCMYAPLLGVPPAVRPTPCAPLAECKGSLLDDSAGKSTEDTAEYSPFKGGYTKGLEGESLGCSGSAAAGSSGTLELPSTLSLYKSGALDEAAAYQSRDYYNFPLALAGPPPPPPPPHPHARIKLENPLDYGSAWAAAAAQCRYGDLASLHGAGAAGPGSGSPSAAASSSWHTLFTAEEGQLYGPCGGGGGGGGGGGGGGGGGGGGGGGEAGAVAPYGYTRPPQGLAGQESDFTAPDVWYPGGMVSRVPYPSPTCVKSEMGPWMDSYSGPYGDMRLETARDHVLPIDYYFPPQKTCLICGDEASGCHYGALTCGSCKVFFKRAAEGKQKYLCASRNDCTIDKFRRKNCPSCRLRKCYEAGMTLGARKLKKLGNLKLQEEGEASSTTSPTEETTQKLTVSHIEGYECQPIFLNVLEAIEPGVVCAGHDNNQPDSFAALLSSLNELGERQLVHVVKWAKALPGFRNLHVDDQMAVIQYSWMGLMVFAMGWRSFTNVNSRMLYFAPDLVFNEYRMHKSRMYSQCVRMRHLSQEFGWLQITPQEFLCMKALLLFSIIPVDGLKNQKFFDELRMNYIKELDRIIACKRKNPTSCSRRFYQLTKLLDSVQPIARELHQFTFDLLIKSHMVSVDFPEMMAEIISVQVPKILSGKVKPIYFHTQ
How it was run: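 Luminescent reporter readout (ONE-Glo, 30 min, room temperature) after 16 hr co-treatment of MDA-kb2 cells with test compounds and 0.5 nM R1881 final, at 37C without CO2. The MMTV-driven luciferase responds to both AR and GR.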

[13] = molecular target: Estrogen receptor (Homo sapiens) (UniProt P03372); experiment: qHTS assay to identify small molecule antagonists of the estrogen receptor alpha (ER-alpha) signaling pathway using the BG1 cell line in the presence of 0.1 nM 17-beta-estradiol (AID 1259244); further: nearly all actives have a fitted effect of over 50% in size; further: potency means the concentration at half of the fitted maximal effect
Chain of Estrogen receptor (Homo sapiens) (P03372 whole entry, looked up): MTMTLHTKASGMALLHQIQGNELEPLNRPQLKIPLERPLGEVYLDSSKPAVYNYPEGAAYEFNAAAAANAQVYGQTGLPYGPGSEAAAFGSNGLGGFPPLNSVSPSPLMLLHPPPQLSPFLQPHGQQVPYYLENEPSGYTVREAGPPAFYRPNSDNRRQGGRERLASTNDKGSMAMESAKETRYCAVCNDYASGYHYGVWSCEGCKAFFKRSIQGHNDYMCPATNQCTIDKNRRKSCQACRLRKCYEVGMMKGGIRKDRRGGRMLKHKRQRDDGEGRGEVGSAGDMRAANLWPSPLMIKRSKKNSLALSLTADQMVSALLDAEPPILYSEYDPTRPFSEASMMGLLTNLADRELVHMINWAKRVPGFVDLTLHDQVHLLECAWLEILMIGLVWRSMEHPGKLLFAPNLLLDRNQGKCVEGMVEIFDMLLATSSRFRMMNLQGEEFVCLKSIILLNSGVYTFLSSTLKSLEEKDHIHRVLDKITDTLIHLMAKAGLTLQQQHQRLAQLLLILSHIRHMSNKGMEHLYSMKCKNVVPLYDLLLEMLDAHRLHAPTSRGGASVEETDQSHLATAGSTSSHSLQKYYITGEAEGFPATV
How it was run: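 Luciferase luminescence (ONE-Glo, 30 min at room temperature) was read after 22 hr at 37C exposure to compounds plus 17beta-estradiol at 0.1 nM final. Cells were VM7Luc4E2 with endogenous ER-alpha and an ERE-driven luciferase, pre-cultured 5 days in hormone-depleted medium.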

[14] = qHTS assay to identify small molecule HDAC inhibitors (AID 1259364); further: top concentration of the series differs between compounds; nearly all actives have a fitted effect of over 45% in size
How it was run: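 Luminescence read after 30 min room-temperature HDAC-Glo incubation measures cellular class I/II HDAC activity. Compounds were applied for 2 hr at 37 C to HCT-116 wild-type cells seeded the day before.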

[15] = qHTS assay to identify small molecule HDAC inhibitors - cell viability counter screen (AID 1259365)
How it was run: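 To flag cytotoxic hits, 1,500 wild-type HCT-116 cells per well, plated the day before, receive test compounds for 2hr at 37 C before CellTiter-Glo reagent and a luminescence read.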

[16] = qHTS assay to identify small molecule agonists of the sonic hedgehog signaling (Shh) pathway - cell viability counter screen (AID 1259366); further: nearly all actives have a fitted effect of over 50% in size; further: potency means the concentration at half of the fitted maximal effect
How it was run: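 Fluorescence from CellTiter-Fluor reports live cells in this counter screen. NIH/3T3-derived Gli1-Luc reporter cells receive test compounds for 24hr at 37C; reagent goes in at 23hr.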

[17] = qHTS assay to identify small molecule antagonists of the sonic hedgehog signaling (Shh) pathway - cell viability counter screen (AID 1259367); further: nearly all actives have a fitted effect of over 55% in size
How it was run: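 Cytotoxicity was assessed in parallel with Shh reporter activity by measuring live-cell protease fluorescence (CellTiter-Fluor) in NIH/3T3 cells stably carrying Gli1-Luc, treated with compound under conditioned medium stimulation for 23 hr plus 1 hr reagent incubation.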

[18] = qHTS RealTime-Glo MT Cell Viability Assay in HEK293 cells - 8 hour (AID 1224887); further: nearly all actives have a fitted effect of over 50% in size; further: potency means the concentration at half of the fitted maximal effect
How it was run: as §1

[19] = qHTS assay to identify small molecule antagonists of the androgen receptor (AR) signaling pathway using the MDA cell line in the presence of 0.5 nM R1881 - cell viability counter screen (AID 1259242); further: nearly all actives have a fitted effect of over 45% in size; further: potency means the concentration at half of the fitted maximal effect
How it was run: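 Live-cell protease activity was measured by CellTiter-Fluor fluorescence after 30 min. Before that, MDA-kb2 MMTV-luciferase cells had 16 hr at 37C without CO2, exposed to test compounds and 0.5 nM R1881 final.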

[20] = qHTS assay to identify small molecule phospholipidosis (PLD) inducers (AID 1259344; active means well fitted curve in the direction sought with a large enough effect; an effect the other way counts as inactive or inconclusive)
How it was run: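 Cells (HepG2, 900 per well) attach for 4 h, receive LipidTOX Red and compound together, incubate 24 h at 37 C, are fixed 30 min with paraformaldehyde/Hoechst, then imaged at one site per well.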

## CO/N=C(/C(=O)OC)c1ccccc1COc1ccccc1C
[1]
  Potency: inactive
[2]
  Potency: inactive
[3]
  Potency: inactive
[4]
  Potency: inactive
[5]
  Potency: inactive
[6]
  Potency: inactive
[7]
  Potency: inactive
[8]
  Potency: inactive
[9]
  Potency: inactive
[10]
  Potency: inactive
[11]
  Potency: inactive
[12]
  Potency: 17.2 µM (active)
[13]
  Potency: inactive
[14]
  Potency: inactive
[15]
  Potency: inactive
[16]
  Potency: inactive
[17]
  Potency: inactive

## CN1C(=O)C(O)N=C(c2ccccc2)c2cc(Cl)ccc21 (stereo unspecified)
[1]
  Potency: inactive
[2]
  Potency: inactive
[3]
  Potency: inactive
[4]
  Potency: inactive
[5]
  Potency: inactive
[6]
  Potency: inactive
[18]
  Potency: inactive
[8]
  Potency: inactive
[9]
  Potency: inactive
[10]
  Potency: inactive
[11]
  Potency: inactive
[19]
  Potency: inactive
[13]
  Potency: 56.4 µM (active)
[20]
  outcome: inactive
[15]
  Potency: inactive
[16]
  Potency: inactive
[17]
  Potency: inactive

## CCOP(=S)(OCC)Oc1cc(Cl)c(Br)cc1Cl
[1]
  Potency: inactive
[2]
  Potency: inactive
[3]
  Potency: inactive
[4]
  Potency: inactive
[5]
  Potency: inactive
[6]
  Potency: inactive
[18]
  Potency: inactive
[9]
  Potency: inactive
[10]
  Potency: inactive
[19]
  Potency: inactive
[13]
  Potency: inactive
[14]
  Potency: inactive
[15]
  Potency: inactive
[16]
  Potency: inactive
[17]
  Potency: inactive

## COc1nn(CSP(=S)(OC)OC)c(=O)s1
[1]
  Potency: inactive
[2]
  Potency: inactive
[3]
  Potency: inactive
[5]
  Potency: inactive
[6]
  Potency: inactive
[7]
  Potency: inactive
[18]
  Potency: inactive
[8]
  Potency: inactive
[9]
  Potency: inactive
[10]
  Potency: inactive
[11]
  Potency: inactive
[19]
  Potency: inactive
[13]
  Potency: inactive
[20]
  outcome: inactive
[14]
  Potency: inactive
[15]
  Potency: inactive
[16]
  Potency: inactive
[17]
  Potency: inactive

## BrCC(Br)C1CCC(Br)C(Br)C1 (stereo unspecified)
[1]
  Potency: inactive
[2]
  Potency: inactive
[3]
  Potency: inactive
[4]
  Potency: inactive
[5]
  Potency: inactive
[6]
  Potency: inactive
[8]
  Potency: inactive
[9]
  Potency: inactive
[10]
  Potency: inactive
[11]
  Potency: inactive
[19]
  Potency: inactive
[14]
  Potency: inactive
[15]
  Potency: inactive
[16]
  Potency: inactive
[17]
  Potency: inactive

## O=[N+]([O-])c1ccc(F)c([N+](=O)[O-])c1
[1]
  Potency: inactive
[2]
  Potency: inactive
[3]
  Potency: inactive
[4]
  Potency: inactive
[5]
  Potency: inactive
[6]
  Potency: inactive
[8]
  Potency: inactive
[9]
  Potency: inactive
[10]
  Potency: inactive
[11]
  Potency: 17.4 µM (active)
[19]
  Potency: 30.9 µM (active)
[13]
  Potency: 27.6 µM (active)
[20]
  outcome: inactive
[15]
  Potency: inactive
[16]
  Potency: 24.6 µM (active)

## S=C=NCc1ccccc1
[1]
  Potency: inactive
[2]
  Potency: 49.5 µM (active)
[3]
  Potency: inactive
[5]
  Potency: inactive
[6]
  Potency: inactive
[7]
  Potency: 24.8 µM (active)
[9]
  Potency: inactive
[10]
  Potency: inactive
[11]
  Potency: inactive
[19]
  Potency: inactive
[12]
  Potency: 27.6 µM (active)
[14]
  Potency: inactive
[15]
  Potency: inactive
[16]
  Potency: inactive
[17]
  Potency: inactive

## O=C1NCN(c2ccccc2)C12CCN(CCCOc1ccc(F)cc1)CC2
[1]
  Potency: inactive
[2]
  Potency: inactive
[3]
  Potency: inactive
[5]
  Potency: inactive
[6]
  Potency: inactive
[18]
  Potency: inactive
[8]
  Potency: inactive
[9]
  Potency: inactive
[10]
  Potency: inactive
[11]
  Potency: inactive
[19]
  Potency: inactive
[13]
  Potency: 7.5 µM (active)
[20]
  outcome: inactive
[15]
  Potency: inactive
[17]
  Potency: inactive

## C(=NC1CCCCC1)=NC1CCCCC1
[1]
  Potency: inactive
[2]
  Potency: 19.6 µM (active) and 24.5 µM (active)
[3]
  Potency: inactive
[4]
  Potency: 11 µM (active) and 12.3 µM (active)
[5]
  Potency: inactive
[7]
  Potency: 19.6 µM (active) and 19.5 µM (active)
[9]
  Potency: inactive
[10]
  Potency: inactive
[11]
  Potency: inactive
[19]
  Potency: 8.69 µM (active)
[13]
  Potency: 43.3 µM (active)
[14]
  Potency: inactive
[15]
  Potency: inactive
[16]
  Potency: inactive
[17]
  Potency: inactive

## CC(C)N(C(=O)COc1nnc(C(F)(F)F)s1)c1ccc(F)cc1
[1]
  Potency: inactive
[2]
  Potency: inactive
[3]
  Potency: inactive
[4]
  Potency: inactive
[5]
  Potency: inactive
[18]
  Potency: 34.7 µM (active)
[8]
  Potency: inactive
[9]
  Potency: inactive
[10]
  Potency: inactive
[19]
  Potency: inactive
[13]
  Potency: inactive
[14]
  Potency: inactive
[15]
  Potency: inactive
[16]
  Potency: inactive
[17]
  Potency: inactive

## COP(=O)(OC)O/C(=C/Cl)c1cc(Cl)c(Cl)cc1Cl
[1]
  Potency: inactive
[2]
  Potency: inactive
[3]
  Potency: inactive
[5]
  Potency: inactive
[6]
  Potency: inactive
[18]
  Potency: inactive
[8]
  Potency: inactive
[9]
  Potency: inactive
[10]
  Potency: inactive
[11]
  Potency: inactive
[19]
  Potency: inactive
[12]
  Potency: 45.7 µM (active)
[13]
  Potency: 57.5 µM (active)
[14]
  Potency: inactive
[15]
  Potency: inactive
[16]
  Potency: inactive
[17]
  Potency: inactive

## O=C(CBr)OCc1ccccc1
[1]
  Potency: inactive
[2]
  Potency: inactive
[3]
  Potency: inactive
[4]
  Potency: inactive
[5]
  Potency: inactive
[6]
  Potency: inactive
[18]
  Potency: inactive
[8]
  Potency: inactive
[9]
  Potency: inactive
[10]
  Potency: inactive
[11]
  Potency: inactive
[19]
  Potency: inactive
[13]
  Potency: inactive
[14]
  Potency: inactive
[15]
  Potency: inactive
[16]
  Potency: inactive
[17]
  Potency: inactive

## O=C(NC(=O)c1c(F)cccc1F)Nc1cc(Cl)c(Oc2ncc(C(F)(F)F)cc2Cl)c(Cl)c1
[1]
  Potency: inactive
[2]
  Potency: inactive
[3]
  Potency: inactive
[4]
  Potency: inactive
[5]
  Potency: inactive
[18]
  Potency: inactive
[9]
  Potency: inactive
[10]
  Potency: inactive
[19]
  Potency: inactive
[12]
  Potency: 26.1 µM (active)
[13]
  Potency: 29.3 µM (active)
[14]
  Potency: inactive
[15]
  Potency: inactive
[16]
  Potency: inactive
[17]
  Potency: inactive

## CCOC(=O)[C@]1(c2ccccc2)Oc2ccccc2[C@@H]1N
[1]
  Potency: inactive
[2]
  Potency: inactive
[3]
  Potency: inactive
[4]
  Potency: inactive
[5]
  Potency: inactive
[6]
  Potency: inactive
[18]
  Potency: inactive
[9]
  Potency: inactive
[10]
  Potency: inactive
[11]
  Potency: inactive
[19]
  Potency: inactive
[14]
  Potency: inactive
[15]
  Potency: inactive
[16]
  Potency: inactive
[17]
  Potency: inactive

From PubChem BioAssay (Tox21)
